TbREL1 inh = TbREL1 inhibition, primary screen | 89,000 compounds, 0.49% hits | TbREL1 RNA ligation, FRET fluorescence | inhibition, % at 9.66 µM | AID 1117264;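 active = inhibition above the mean inhibition across all screened compounds plus 3 SD, cut at about 11% in these data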
Target sequence (P86926 whole entry, looked up): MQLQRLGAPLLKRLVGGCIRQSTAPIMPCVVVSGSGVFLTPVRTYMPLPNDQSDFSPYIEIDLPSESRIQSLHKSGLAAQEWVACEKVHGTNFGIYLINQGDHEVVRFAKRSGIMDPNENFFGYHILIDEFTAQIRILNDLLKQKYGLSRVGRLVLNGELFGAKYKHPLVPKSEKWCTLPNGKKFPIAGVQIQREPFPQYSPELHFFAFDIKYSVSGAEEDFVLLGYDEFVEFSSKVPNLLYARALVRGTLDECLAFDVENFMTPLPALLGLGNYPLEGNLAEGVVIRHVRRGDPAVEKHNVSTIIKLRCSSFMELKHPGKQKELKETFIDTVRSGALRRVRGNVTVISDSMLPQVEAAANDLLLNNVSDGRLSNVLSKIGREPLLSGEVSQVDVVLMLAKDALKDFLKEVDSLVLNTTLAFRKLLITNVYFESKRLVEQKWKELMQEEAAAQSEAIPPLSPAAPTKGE
TbREL1 conf = TbREL1 inhibition, confirmation. shares compounds with TbREL1 inh. TbREL1 RNA ligation, FRET fluorescence. inhibition, % at 9.66 µM. 390 compounds, 37% hits. AID 1117282;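 active = mean inhibition across replicates above a set limit taken from the earlier primary screen, cut at about 11% in these data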
A number is an active result; 0 = inactive. Shown is part of a subset that was picked to be rich in hits.

SMILES | TbREL1 inh | others
CCN(CC)c1ccc(S(=O)(=O)N2CCOCC2)cc1NC(=O)CSC(=S)N1CCCC1 | 0
Cc1ccc(Cl)c(OCC(=O)Nc2ccccc2C(=O)NC2CC2)c1 | 0
CCC(CC)NC(=O)O[C@H]1CC[C@@]23CCCN2C(=O)CCC[C@H]3C1 | 0
CCN(CC)C(=O)Cn1cnc2sc(C(=O)N3CCN(Cc4ccc5c(c4)OCO5)CC3)c(C)c2c1=O | 0
O=Nc1c(O)n(Cc2ccccc2)c2ccccc12 | 0
CC(C)n1nnnc1C1(C)CCSCC(=O)N1Cc1cccc(C(F)(F)F)c1 (stereo not drawn) | 0
C=CCNC(=O)c1oc2ccc(S(=O)(=O)N(CC)CC)cc2c1C | 0
COc1ccccc1CNC(=O)c1ccc(NS(=O)(=O)c2cccs2)cc1 | 0
COC(=O)C1=C(C)N(C)C(=NCc2ccc(C(F)(F)F)cc2)NC1c1ccccc1C(F)(F)F (stereo not drawn) | 0
O=C(NCC1CCCC(CNC(=O)Nc2ccc(Cl)cn2)C1)Nc1ccc(Cl)cn1 (stereo not drawn) | 0
CN1CCN(C(=S)Nc2ccc([N+](=O)[O-])cc2)CC1 | 0
CCn1cc(S(=O)(=O)Nc2ccccc2C(F)(F)F)cn1 | 0
COC(=O)CN1C(=O)[C@H]2[C@@H](c3ccc(C)o3)N3C(=O)CN(Cc4ccccn4)C(=O)[C@@]3(C)[C@H]2C1=O | 0
COc1ccc(Cc2c(O)nc[nH]c2=O)cc1 | 0
COC(=O)C1=C(C)N(Cc2cccc(C(F)(F)F)c2)C(=NCc2cc(OC)c(OC)c(OC)c2)NC1CCc1ccccc1 (stereo not drawn) | 11.8 | TbREL1 conf=19.7
CN(C)S(=O)(=O)c1cccc(C(=O)N/N=C\c2cccc(C#N)c2)c1 | 0
CNC(=O)CC1C(=O)N(c2ccc(OC)cc2)C(=S)N1NC(=O)c1cccc(F)c1 (stereo not drawn) | 0
CSc1ncccc1C(=O)OCC(=O)N1CCN(S(=O)(=O)c2ccc(C)cc2C)CC1 | 0
O=c1cc(CN2CCc3ccccc32)nc2sccn12 | 15.4 | TbREL1 conf=21.6
O=C(NC1CC1)C1=C[C@@H](c2ccc3c(c2)OCO3)C[C@@H](OCCCCO)O1 | 0
COc1ccc(S(=O)(=O)N2CCN(CC(O)CN3CCOCC3)CC2)cc1 (stereo not drawn) | 0
CC(C)(C)c1ccc(/C=N/NC(=O)C(=O)NCCCN2CCOCC2)cc1 | 0
OC(c1ccccc1)(c1ccccc1)C1CCN(CCCOc2ccc(Cl)cc2)CC1 | 0
N#CC(Sc1ccccn1)c1ccc(Cl)cc1Cl (stereo not drawn) | 0
CCOc1ccc(NC(=O)CSC2=NN3CCCC(=O)N=C3S2)cc1 | 0
SMILES | TbREL1 inh | others
CC(C(=O)N1CCc2ccccc21)N1CCN(S(=O)(=O)c2cccc(C(F)(F)F)c2)CC1 (stereo not drawn) | 0
O=C(Cc1ccccc1)Nc1nnc(-c2cccnc2)s1 | 0
CC(=O)NN(O)C1N(C)C(=O)N(Cc2ccccc2)C1(C)C (stereo not drawn) | 0
COc1ccc(CN(C)CC(O)COC(c2ccc(OC)cc2)c2ccc(OC)cc2)cc1 (stereo not drawn) | 13 | TbREL1 conf=0
CN(C)CCCN(C(=O)c1ccc(S(=O)(=O)N2CCCCC2)cc1)c1nc2cc3c(cc2s1)OCO3 | 0
CCCC1CCC2(CC1)CCC2OC(=O)Nc1cccc(C(F)(F)F)c1 (stereo not drawn) | 11.9 | TbREL1 conf=0
COc1cccc(C(=O)N2CCn3c2nc2ccccc23)c1 | 11.7 | TbREL1 conf=0
CN1CCN(S(=O)(=O)c2cccc(C(=O)NC3(C)CCS(=O)(=O)C3)c2)CC1 (stereo not drawn) | 0
Cc1ccc(OCCSc2ncnc3sc(C)c(C)c23)cc1C | 0
C=CCNCCOCCOc1ccc(C)cc1Br | 0
O=C(CN1C(=O)c2ccccc2C1=O)Nc1cc([N+](=O)[O-])ccc1O | 0
Cc1nc2ccc(NC(=O)c3ccc([N+](=O)[O-])cc3[N+](=O)[O-])cc2s1 | 0
O=C(NC1CCCc2c1cnn2-c1ccc(F)cc1F)c1ccccc1 (stereo not drawn) | 0
Nc1ccc2c(S(=O)(=O)O)cccc2c1S(=O)(=O)O | 0
Cc1cccc(NC(=O)NCc2cccnc2)c1C | 0
Cc1ccc(NC(=O)COc2coc(CN3CCN(Cc4ccccc4)CC3)cc2=O)cc1 | 0
COc1cc(OC)c(S(=O)(=O)Nc2ccc(C(=O)N3CCCC3)cc2)cc1NC(C)=O | 0
CCN1CCN(S(=O)(=O)c2ccc(Cl)c(C(=O)Nc3nnc(C)s3)c2)CC1 | 0
O=C(COc1ccc2ccccc2c1)Nc1cccc2cccnc12 | 0
Cc1ccccc1N1CCN(C2CCCN(C(=O)c3ccnn3C)C2)CC1 (stereo not drawn) | 0
COc1ccc(-c2ccc(CN3C(C)C(=O)N(Cc4cn(CCC5OCCO5)nn4)CCS3(=O)=O)cc2)cc1 (stereo not drawn) | 0
CC(COc1ccc(C#N)cc1)CN1CCC(C(O)(c2ccccc2)c2ccccc2)CC1 (stereo not drawn) | 0
Cc1cc(NC(=O)C23CC4CC(CC(C4)C2)C3)n[nH]1 | 12 | TbREL1 conf=0
Cc1nn(C)c(C)c1NC(=O)C12CC3CC(CC(C3)C1)C2 | 0
O=C(CN1C(=O)c2ccccc2C1=O)Nc1cccc2cccnc12 | 0
SMILES | TbREL1 inh | others
CCn1c2ccccc2c2cc(NC(=O)COC(=O)c3ccccc3F)ccc21 | 0
O=c1nc2s/c(=C\c3ccco3)c(=O)n2nc1Cc1ccc(F)cc1 | 0
O=C(O)c1ccc(COc2ccc3ccccc3c2/C=C2/NC(=O)N(Cc3ccc(F)cc3)C2=O)cc1 | 0
CC(C)NCCOCCOc1ccc(Cl)cc1Br | 0
C/C=C(/C)C(=O)Nc1cccc(C2=NOC3(C2)C[C@H](C(N)=O)N(C(=O)c2ccccc2)C3)c1 (stereo partly drawn) | 0
N#Cc1cccc(OCCCN2CCC(C(O)(c3ccccc3)c3ccccc3)CC2)c1 | 15 | TbREL1 conf=0
CN(CCN1CCOCC1)Cc1nc(-c2ccc(Cl)cc2)no1 | 0
O=C(C1CCN(S(=O)(=O)c2ccc3[nH]c(=O)oc3c2)CC1)N1CCCC1 | 0
O=C(N/N=C/c1ccccn1)c1cccs1 | 12 | TbREL1 conf=0
COc1ccc(N2C(=O)CC(NCCNc3ccc([N+](=O)[O-])cn3)C2=O)cc1 (stereo not drawn) | 0
COC(=O)C1=C(C)N(Cc2ccccc2C(F)(F)F)C(=NCc2ccccc2)NC1CCc1ccccc1 (stereo not drawn) | 20.6 | TbREL1 conf=19.6
N#Cc1ccccc1S(=O)(=O)N1CCN(CC(O)CN2CCOCC2)CC1 (stereo not drawn) | 19.8 | TbREL1 conf=0
CCn1c2ccccc2c2cc(NC(=O)COC(=O)c3cc(Cl)c(N)cc3OC)ccc21 | 12 | TbREL1 conf=0
COc1ccc(CN(Cc2ccncc2)C(=O)CCC(=O)O)cc1 | 0
Clc1nssc1=Nc1ccc(Br)cc1 | 0
O=C1CCCc2ccccc2N1Cc1c(Cl)cccc1Cl | 0
CCOc1ccccc1OCC(=O)Nc1ccc(Cl)cc1Cl | 0
CCOc1ccc(OCCSc2nc(C)cc(=O)[nH]2)cc1 | 11 | TbREL1 conf=0
CC(C)(C)CC(=O)Nc1nnc(SCC(=O)NC2CCCC2)s1 | 0
O=c1c2c([N+](=O)[O-])cc([N+](=O)[O-])cc2sn1Cc1ccccc1 | 0
Cc1ccc(Nc2ncc(C(=O)NCCCN3CCN(C)CC3)c3ccccc23)cc1Cl | 0
CCCCn1c(-c2cccc3ccccc23)nc2cc3[nH]c(=O)c(C(C)C)nc3cc21 | 0
CCOc1cc(NC(=O)CCl)c(OCC)cc1NC(=O)CCl | 12 | TbREL1 conf=0
CC(C)Nc1nc(NCCOc2ccccc2Cl)c2sc(-c3ccccc3)cc2n1 | 13.1 | TbREL1 conf=15.8
